Assay [1] deals with Estrogen receptor (Homo sapiens) (UniProt P03372). In words: OT_ER_ERaERa_1440: Odyssey Thera (OT) 24-hour HEK293T Protein-Complementation Assay for Estrogen Receptor-alpha/-alpha Homodimer (AID 2283349).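 Note: hits raise fluorescence above DMSO for agonists and antagonists alike.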 The method, boiled down: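 Readout is the rise in mean fluorescence from reporter fragment complementation when ERα LBD (aa 310-547) units dimerize in HEK293T cells. Measured 24 h after dosing and analysed as increase over DMSO control.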
Sequence of Estrogen receptor (Homo sapiens) (P03372 whole entry, looked up, the tested form may be a part): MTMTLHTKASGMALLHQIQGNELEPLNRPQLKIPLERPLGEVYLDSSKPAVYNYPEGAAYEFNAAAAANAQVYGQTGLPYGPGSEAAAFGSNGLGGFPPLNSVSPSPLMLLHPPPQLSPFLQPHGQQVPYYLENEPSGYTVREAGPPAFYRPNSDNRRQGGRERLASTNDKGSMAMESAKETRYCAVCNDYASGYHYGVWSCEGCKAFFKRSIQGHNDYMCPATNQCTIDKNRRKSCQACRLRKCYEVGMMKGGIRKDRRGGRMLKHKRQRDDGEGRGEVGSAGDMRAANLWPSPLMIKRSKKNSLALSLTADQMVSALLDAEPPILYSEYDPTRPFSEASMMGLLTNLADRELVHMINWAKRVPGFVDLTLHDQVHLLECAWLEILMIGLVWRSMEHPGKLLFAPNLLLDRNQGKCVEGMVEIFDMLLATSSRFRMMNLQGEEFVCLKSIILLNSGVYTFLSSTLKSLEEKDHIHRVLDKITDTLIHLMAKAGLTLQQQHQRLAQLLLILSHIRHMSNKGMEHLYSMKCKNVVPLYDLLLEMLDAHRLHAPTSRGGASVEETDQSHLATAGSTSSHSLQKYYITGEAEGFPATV

Assay [2] has as its target Estrogen receptor (Homo sapiens) + Estrogen receptor beta (Homo sapiens) (UniProt P03372+Q92731). In words: OT_ER_ERaERb_0480: Odyssey Thera (OT) 8-hour HEK293T Protein-Complementation Assay for Estrogen Receptor-alpha/-beta Heterodimer (AID 2283352). An outline of the steps: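 Increase in mean fluorescence intensity, measured by laser scanning plate cytometry, reported ER-alpha/ER-beta LBD complementation in HEK293T cells after 8 h chemical exposure. DMSO served as baseline; basal signal is low, punctate and cytoplasmic.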

Assay [3] concerns the target Estrogen receptor (Homo sapiens) (UniProt P03372). Kind of assay: NVS_NR_hER: NovaScreen (NVS) Nuclear Receptor Binding Assay for human Estrogen Receptor (ER) (AID 2283348). The method, boiled down:
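Cell-free radioligand binding with protein extracted from MCF7 cells; scintillation counting 18 hours after dosing. Loss of signal versus DMSO baseline read as displacement; primary single-concentration screen at 25 uM in duplicate, actives retested in concentration series.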

For assay [4] the target is unchanged. Kind of assay: OT_ER_ERaERa_0480: Odyssey Thera (OT) 8-hour HEK293T Protein-Complementation Assay for Estrogen Receptor-alpha/-alpha Homodimer (AID 2283351).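 Note: rise in fluorescence from reassembled reporter fragments on ERα LBD homodimer in nucleus or whole cell.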 An outline of the steps: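 HEK293T cells stably expressing the human ERα ligand-binding domain (aa 310-547) as a homodimer PCA were dosed with compound for 8 h. Gain of fluorescence intensity versus DMSO vehicle was read by laser scanning cytometry.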

For assay [5], the target named is chimpanzee Androgen Receptor (AR), AR (gene 747460) (UniProt O97775). Kind of assay: NVS_NR_cAR: NovaScreen (NVS) Nuclear Receptor Binding Assay for chimpanzee Androgen Receptor (AR) (AID 2283346).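 Note: radioligand displacement from AR measured by scintillation counting in a cell-free assay.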 An outline of the steps:
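Cell-free radioligand displacement using receptor protein extracted from Sf9/Sf21 cells; bound radioligand measured by scintillation counting 72 hours after chemical dosing. Loss of signal versus DMSO baseline indicates binding; primary screen single-concentration in duplicate at 25 uM, actives followed in concentration series.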

18 molecules from PubChem BioAssay (EPA / NIEHS) can be followed below.

A word on the AC50: it is the concentration at which the activity in the assay is half-maximal.

The structures appear in SMILES notation. Inconclusive results are not listed. Active and inactive are the calls of the source. Rule for the calls: active = hit-call score of the fitted dose curve at least 0.9, where 1 is the maximum; inconclusive = response in the unintended direction; inactive = score below 0.9.

Sequence of Estrogen receptor (Homo sapiens) + Estrogen receptor beta (Homo sapiens) (P03372 whole entry, looked up, the tested form may be a part): as above
Sequence of Estrogen receptor (Homo sapiens) + Estrogen receptor beta (Homo sapiens) (Q92731 whole entry, looked up, the tested form may be a part): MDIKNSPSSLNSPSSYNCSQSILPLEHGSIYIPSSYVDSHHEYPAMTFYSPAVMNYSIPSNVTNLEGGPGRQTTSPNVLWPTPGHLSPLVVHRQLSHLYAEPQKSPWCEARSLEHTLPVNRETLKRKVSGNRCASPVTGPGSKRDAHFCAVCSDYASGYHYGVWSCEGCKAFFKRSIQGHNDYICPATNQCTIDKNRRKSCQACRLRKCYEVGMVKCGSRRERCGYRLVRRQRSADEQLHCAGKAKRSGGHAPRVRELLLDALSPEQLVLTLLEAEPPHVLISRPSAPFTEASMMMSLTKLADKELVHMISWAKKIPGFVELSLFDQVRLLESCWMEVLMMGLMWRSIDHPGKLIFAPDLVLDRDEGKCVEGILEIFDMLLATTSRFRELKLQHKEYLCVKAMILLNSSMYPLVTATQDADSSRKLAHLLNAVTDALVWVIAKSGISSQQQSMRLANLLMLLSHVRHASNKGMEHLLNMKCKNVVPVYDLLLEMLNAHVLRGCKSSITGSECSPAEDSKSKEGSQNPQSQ
Sequence of chimpanzee Androgen Receptor (AR), AR (gene 747460) (O97775 whole entry, looked up): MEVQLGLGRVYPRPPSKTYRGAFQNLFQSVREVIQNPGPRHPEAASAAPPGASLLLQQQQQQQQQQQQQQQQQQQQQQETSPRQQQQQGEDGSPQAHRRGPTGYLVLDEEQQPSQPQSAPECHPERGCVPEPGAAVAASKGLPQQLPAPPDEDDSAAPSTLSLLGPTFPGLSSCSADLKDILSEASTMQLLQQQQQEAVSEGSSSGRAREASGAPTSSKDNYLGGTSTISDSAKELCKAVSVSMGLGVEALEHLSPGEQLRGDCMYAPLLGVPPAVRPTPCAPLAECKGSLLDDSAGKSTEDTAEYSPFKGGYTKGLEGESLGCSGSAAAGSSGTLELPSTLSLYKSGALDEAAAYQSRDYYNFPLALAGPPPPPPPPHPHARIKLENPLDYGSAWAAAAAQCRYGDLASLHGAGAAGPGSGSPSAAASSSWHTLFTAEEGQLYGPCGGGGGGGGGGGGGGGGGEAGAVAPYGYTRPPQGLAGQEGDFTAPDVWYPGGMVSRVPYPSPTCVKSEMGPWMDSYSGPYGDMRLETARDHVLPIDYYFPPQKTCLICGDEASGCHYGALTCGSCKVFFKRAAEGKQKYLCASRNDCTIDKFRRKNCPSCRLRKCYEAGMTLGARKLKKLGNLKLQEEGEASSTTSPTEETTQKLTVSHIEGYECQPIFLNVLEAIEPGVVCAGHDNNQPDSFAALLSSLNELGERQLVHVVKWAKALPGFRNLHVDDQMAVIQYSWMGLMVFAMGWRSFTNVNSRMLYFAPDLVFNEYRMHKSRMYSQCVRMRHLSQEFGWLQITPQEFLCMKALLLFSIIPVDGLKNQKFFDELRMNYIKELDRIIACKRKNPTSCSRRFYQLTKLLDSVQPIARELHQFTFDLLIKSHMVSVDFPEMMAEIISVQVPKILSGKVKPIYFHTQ

As for `OCC(O)CO`, the result in assay [1] and in assay [2] was inactive.

On to `Cc1cccc([N+](=O)[O-])c1`, for which the call in assay [3], in assay [1] and in assay [4] was inactive.

For `CN(C)CCO`, the molecule was called inactive in assay [1], in assay [4] and in assay [2].

As for `c1ccc(-c2ccccc2)cc1`, the molecule was called inactive in assay [3], in assay [1] and in assay [2].

As for `O=C(NC(=O)c1cc(F)c(F)cc1Cl)Nc1cc(F)ccc1N1CCC(C(=O)O)CC1`, the result in assay [1] and in assay [4] was inactive.

In the case of `C=CC(=O)NCNC(=O)C=C`, the result in assay [3], in assay [1], in assay [4] and in assay [2] was inactive.

As for `CC(C)C(=O)OCC(C)(C)C(OC(=O)C(C)C)C(C)C` (stereo unspecified), the molecule was called inactive in assay [1] and in assay [2].

Take `CN(C)c1nc(=O)n(C2CCCCC2)c(=O)n1C`: the molecule was called inactive in assay [1].

Regarding `CCC(C)c1cc([N+](=O)[O-])cc([N+](=O)[O-])c1O` (stereo unspecified), the call in assay [1], in assay [4] and in assay [2] was inactive.

In the case of `Nc1ccc(-c2ccc(N)cc2)cc1`, the concentration at half-maximal activity (AC50) in assay [5] is 19.9 µM (active). Moreover, the outcome in assay [3], in assay [1] and in assay [2] was inactive.

Consider `Cc1ccc(O)c(C)c1`, for which the molecule was classed as inactive in assay [3], in assay [1], in assay [4] and in assay [2].

Turning to `CCOP(=S)(OCC)SCSC(C)(C)C`, the call in assay [1] was inactive.

On to `O=C(N[C@H]1CN2CCC1CC2)c1cc2ccoc2cn1`, for which the molecule was classed as inactive in assay [1] and in assay [2].

For `O=S(=O)(O)C(F)(F)C(F)(F)C(F)(F)C(F)(F)F`, the molecule was called inactive in assay [1].

For the molecule `Nn1cnnc1`, the molecule was called inactive in assay [3], in assay [1] and in assay [2].

With `Cc1cccc(C)c1N`, the outcome in assay [1] and in assay [2] was inactive.

As for `ClC1=C(Cl)[C@]2(Cl)[C@@H]3[C@@H]4C[C@@H]([C@H]5O[C@@H]45)[C@@H]3[C@@]1(Cl)C2(Cl)Cl`, the molecule was called inactive in assay [3] and in assay [1].

Regarding `CCOC(=O)C(O)(c1ccc(Cl)cc1)c1ccc(Cl)cc1`, in assay [5], the AC50 was 6.34 µM (active). In addition, the molecule was called inactive in assay [3], in assay [1] and in assay [2].
